LASV entry inh = blocks Lassa virus binding to or entry into cells. 1.2% of 300,000 active. Lassa virus pseudotype entry inhibition, cell reporter. Potency, µM (top dose mostly 37.9 µM), for the others: top-dose activity change, negative = inhibition, usual class: inhibitors. AID 540256; calls by dose curve; tested in HEK293 cells; also: nearly all actives have a fitted effect of over 50% in size
VACV mCherry inh = vaccinia inhibition (mCherry reporter). 0.63% of 310,000 active. Vaccinia virus mCherry reporter infection, fluorescence. AID 720579. Potency, µM (series often up to 36.5 µM), without a hit: at the top dose activity change, negative = inhibition, most hits filed as inhibitors; calls by dose curve; tested in A549 cells; also: nearly all actives have a fitted effect of over 35% in size
Vaccinia Venus = vaccinia inhibition (Venus reporter) | Vaccinia virus Venus reporter expression, fluorescence | Potency, µM (doses to about 36.5 µM), for the others: at the highest dose activity change, negative = inhibition, actives largely listed as inhibitors | 0.46% of 330,000 active; calls by dose curve; tested in A549 cells; also: nearly all actives have a fitted effect of over 30% in size
MARV entry inh = Marburg virus entry inhibition. Marburg virus pseudotyped entry inhibition, cell reporter. Potency, µM (highest dose often 37.8 µM), without a hit: top-dose activity change, negative = inhibition, most hits filed as inhibitors. 1.8% of 300,000 active. AID 540276; calls by dose curve; tested in HEK293 cells
Numbers without * were called inactive; i = inactive; ? = inconclusive; / = no result shown; [ ] = dose if it differs, or a comment. Most compounds without a hit are left out; they make up all but 2.5% or so of the library. % is scaled to controls: 0 for no effect and ±100 for the full control effect; potency is read from the fitted curve at half-maximal effect.

SMILES | LASV entry inh | VACV mCherry inh | Vaccinia Venus | MARV entry inh
CNc1cc(C)c(C#N)c2nc3ccccc3n12 | 10% | i | -11% | -5%
CCOc1cc(S(=O)(=O)NCc2ccccc2)c(OCC)cc1-n1cnnn1 | 8% | / | / | -14%
O=S(=O)(c1ccccc1)N(C[C@@H](O)CN1CCCCC1)c1ccccc1 | / | / | / | -10%[46.1 µM]
CC(=O)OC(C)(C)/C=C/C(=O)[C@](C)(O)[C@H]1[C@H](O)C[C@@]2(C)[C@@H]3CC=C4[C@H](C[C@H](O)C(=O)C4(C)C)[C@]3(C)C(=O)C[C@]12C | 0.29µM* | ? | 8.9µM* | ?
C#CCN1C(=O)CC[C@@]23C1=NC(C(=O)OC)=C(C(=O)OC)[C@@H]2N(CC=C(C)C)c1ccccc13 | ? | / | / | 15%[14.2 µM]
O=C(/C=C/Nc1ccc(F)cc1F)c1cccs1 | 1.4µM* | -9% | 3% | ?
Cc1nc(C(=O)N(Cc2cc3ccc(F)cc3nc2N2CCC(O)CC2)CC2CCCO2)cs1 (stereo not drawn) | / | -12% | -6% | /
CCCC(=O)Nc1ccc(Sc2ccc([N+](=O)[O-])cc2)cc1 | 10µM* | / | -28% | 20µM*
O=C(NCCc1nnc2n1CCN(Cc1ccc(F)cc1)CC2)c1ccco1 | / | -3% | -14% | /
O=C(CN1CCN(S(=O)(=O)c2ccc(F)cc2)CC1)Nc1ccc2c(c1)OCCO2 | 8% | / | -14% | 12%
COc1ccc2nc(Nc3nc(CSc4nc5ccccc5[nH]4)cc(=O)[nH]3)nc(C)c2c1 | ? | ? | ? | 11µM*
CC[C@@H](C)[C@H](NC(=O)OC(C)(C)C)c1nnc(S(=O)(=O)Cc2cc(C)ccc2C)o1 | 10µM* | / | ? | ?
CCOC(=O)C(=Cc1ccc(Br)cc1)C(=O)OCC | ? | ? | 14µM* | ?
Cc1c(Cc2ccccc2)c(=O)oc2cc(OCc3ccc(C(=O)O)cc3)ccc12 | -21% | 3% | -20% | 23%[46.1 µM]
Fc1ccccc1N1CCN(c2ncnc3[nH]ncc23)CC1 | 10µM* | -12% | 8% | 5µM*
Cc1cccn2c(CNC3CCCc4ccccc43)c(C(=O)N3CCCCC3)nc12 (stereo not drawn) | ? | -27% | -5% | 10µM*
Cn1ncc(Cl)c1C(=O)N1CCN(c2cccc(Cl)c2)CC1 | ? | -23% | -25% | ?
COc1ccc(NC(=O)c2cc([N+](=O)[O-])ccc2NC(=O)CNCc2ccccn2)c(OC)c1 | ? | 0% | -11% | 7%[46.1 µM]
COC(=O)c1nnn(-c2ccc(F)c(Cl)c2)c1C(=O)OC | 15% | i | -4% | 5%[46.1 µM]
COc1ccc(O[C@H]2C=C[C@@H](c3ccccc3)O[C@H]2COC(=O)CCC(C)=NO[C@@H]2O[C@H](COC(C)=O)[C@@H](OC(C)=O)[C@H](OC(C)=O)[C@@H]2OC(C)=O)cc1 | / | / | / | -23%[14.2 µM]
CN1CCC(OC2c3ccccc3CCc3ccccc32)CC1 | / | i | -27% | /
CCOC(=O)c1ccc(NC(=S)N(CCCN2CCCC2)Cc2cccs2)cc1 | / | -17% | -16% | ?
O=C1c2ccccc2C(=O)C1c1ccnc2ccccc12 | ? | -15% | 2% | 7.3µM*
Cc1ccc(S(=O)(=O)N[C@@H]2COC(=O)[C@@H](C)COC(=O)CC=C[C@H]2C)cc1 | / | / | / | 7%[14.2 µM]
OC(CCN1CCOCC1)(c1ccc(Cl)cc1)C1CCCCC1 (stereo not drawn) | ? | / | -20% | ?
SMILES | LASV entry inh | VACV mCherry inh | Vaccinia Venus | MARV entry inh
CCNC(=O)c1ccccc1NC(=O)c1cccc(S(=O)(=O)N2CCC(C)CC2)c1 | -16% | / | ? | ?
COc1cccc(/C=N/Nc2ncnc3c2ncn3Cc2ccccc2)c1O | 7.3µM* | 3.2µM* | ? | ?
COc1cc(C(=O)Nc2ccc(S(=O)(=O)N3CCc4ccccc43)cc2)cc(OC)c1OC | -19% | / | / | 12µM*
COc1ccc(CNC(=O)Cn2c(=O)oc3cc(S(=O)(=O)N4CCC(C)CC4)ccc32)cc1 | ? | -11% | -9% | 7.1µM*
Cc1nn(-c2ccccc2)c(C)c1/C=N/n1c(-c2ccccc2Br)n[nH]c1=S | 13µM* | -7% | -16% | ?
OC(CN1CCCCC1)Cn1c2ccc(Cl)cc2c2cc(Cl)ccc21 (stereo not drawn) | -29% | ? | ? | 10µM*
CCCCCCn1c([C@H](C)O)nc2ccccc21 | / | / | / | -12%
Cc1oc(-c2ccccc2NC(=O)C2CCCO2)nc1CNC(=O)c1cc(F)c(F)cc1F (stereo not drawn) | / | -13% | -4% | /
COC(=O)c1c(C)[nH]c(C(=O)OCc2csc(CC(=O)Nc3ccccc3C)n2)c1C | -7% | -11% | -18% | 10µM*
CC(C)CC1C(=O)N(Cc2cn(CC3CCCCC3)nn2)CCS(=O)(=O)N1Cc1ccc(-c2ccncc2)cc1 (stereo not drawn) | 14µM* | -11% | -24% | /
Cc1cc(NS(=O)(=O)c2ccc(NC(=O)c3c(F)c(F)c(F)c(F)c3F)cc2)nc(C)n1 | 0% | 28µM* | ? | 13%
CC(C)Oc1ccc(-c2nc(-c3cccnc3)no2)cc1 | / | 38% | -12% | /
OC1(c2cccnc2)CCN(Cc2ccc3c(c2)CN(Cc2cccc(C(F)(F)F)c2)CCO3)CC1 | / | -27% | -24% | /
CNC(=O)c1cccc(C#Cc2cncnc2Nc2ccc(OCc3cccc(F)c3)c(Cl)c2)c1 | 0.79µM* | / | / | /
Cc1ccc(CN=C(N)Nc2nc(C)cc(C)n2)cc1 | -23% | ? | ? | 11µM*
CC(NC(=O)/C=C/c1ccc(Br)cc1)c1ccccc1 (stereo not drawn) | 15µM* | -20% | -6% | ?
Cc1ccc(OCc2ccc(C(=O)NCc3cccnc3)cc2)cc1C | 7.9µM* | -14% | -14% | 8.9µM*
O=C(Nc1ccccn1)c1cc2ccccc2o1 | 4.6µM* | i | -6% | ?
COc1ccc(CN2CC[C@H]3C=CC[C@@H](C(=O)Nc4ccccc4)[C@H]3C2=O)cc1OC | / | -25% | -14% | /
CCOc1cc(/C=N\NC(=O)c2ccc(NC(=O)C(C)(C)C)cc2)ccc1OC(=O)c1ccc(C)cc1 | ? | -13% | -6% | 34%
CCN(CC)c1ccc(/C=C(\C#N)c2ccccn2)cc1 | 5.8µM* | i | -10% | ?
COc1cccc(C(c2c(NC(=O)c3ccccc3)sc(C)c2C)N2CCN(C)CC2)c1 (stereo not drawn) | ? | i | -19% | 20µM*
C#CCCOC(=O)N1C2=NC3=C(C(=O)N(Cc4ccc5c(c4)OCO5)C3=O)C3N(C)c4ccccc4[C@]23C[C@H]1CO (stereo partly drawn) | ? | / | / | -23%[14.2 µM]
CCN(CC)c1ccc(/C=C/c2ccccn2)cc1 | / | 1% | i | /
CNC(=O)Oc1ccc2ncccc2c1 | 9% | i | -13% | 10%
COc1ccc(CNC(=O)Cn2c(=O)oc3cc(S(=O)(=O)N4CCCCCC4)ccc32)cc1 | ? | -12% | -9% | /
O=C1C(=Cc2ccncc2)CCCc2ccccc21 | / | -1% | -15% | /
Cc1ccc(SCC(=O)NCc2ccco2)cc1 | 16% | -14% | 1% | -10%

Source: PubChem
